Here are results for 25 compounds from PubChem BioAssay (NCATS).

Results filed as inconclusive are left out. Calls of active or inactive are those of the source. Calls follow the shape of the dose curve; as a rule, active = well fitted cell-killing curve with a large enough effect; inconclusive = small, poorly fitted or top-dose-only effect, or effect the other way; inactive = no such curve, though single readings can be large or run the other way.
Potency is read from the fitted curve at half-maximal effect.

The nature of the assay: Quantitative High-Throughput drug screen in 47 multiple myeloma cell lines against the NCATS MIPE library collection: XG6_PLB cell viability assay (AID 1919865). Also: nearly all actives have a fitted effect of over 40% in size. Particulars: XG6 myeloma viability, CellTiter-Glo ATP luminescence, 48 h; series mostly up to 45.8 µM. An excerpt: PI: Beverly A. Mock Ph.D.
Laboratory of Cancer Biology and Genetics,
Center for Cancer Research, National Cancer Institute,
National Institute of Health, Bethesda, Maryland
Drug resistance and disease progression are common in multiple myeloma (MM) patients, underscoring the need for new therapeutic combinations. […] We hypothesized that effective combinations would reduce MYC expression and enhance p16 activity. […] These preclinical data identify potentially useful drug combinations for evaluation in drug-resistant MM and reveal potential mechanisms of combined drug sensitivity.
Described herein is the primary MIPE qHTS used to cherrypick compounds. Validated compounds were then further tested for potential synergistic activiy.
[1] Peat TJ, Gaikwad SM, Dubois W, Gyabaah-Kessie N, Zhang S, Gorjifard S, Phyo Z, Andres M, Hughitt VK, Simpson RM, Miller MA, Girvin AT, Taylor A, Williams D, D'Antonio N, Zhang Y, Rajagopalan A, Flietner E, Wilson K, Zhang X, Shinn P, Klumpp-Thomas C, McKnight C, Itkin Z, Chen L, Kazandijian D, Zhang J, Michalowski AM, Simmons JK, Keats J, Thomas CJ, Mock BA. Drug combinations identified by high-throughput screening promote cell cycle transition and upregulate Smad pathways in myeloma. Cancer Lett. 2023 Aug 1;568:216284. doi: 10.1016/j.canlet.2023.216284. Epub 2023 Jun 24. PMID: 37356470; PMCID: PMC10408729.
SEQUENCE No. (e.g., 1, 2, 3, etc.); […] (e.g., Cells, Incubation, Reagent, etc.); VALUE and DESCRIPTION.
1; Cells; 5 uL; white, solid bottom 1536-well Greiner assay plate.
2; Compounds; 23 nL; Kalypsis pin tool (Wako USA) equipped with a 1536-well pin head to transfer to the assay plates.
3; Incubation; 48 hours; 37C incubation.
4; Reagent;5uL; CellTiter Glo (Promega).
5; Detector; 425V; Luminescence; Viewlux PerkinElmer.
NOTES (numbers refer to Sequence numbers above)
1. The cell-based screening methods employed in this study were like those previously published. Briefly, the corresponding myeloma cell lines were screened in 1,536-well plates with 500 cells, 5-uL per well for inhibition of cell viability (assessed by measuring ATP levels with CellTiterGlo).
2. NCATS MIPE 4.0 library of approved and investigational drugs were added using the Kalypsis pin tool. Wells treated with DMSO only for 100% viability and media only for 0% viability were used as controls.
3. The assay plates were covered and incubated for 48 hours in a 37C, 5% CO2 incubator with controlled humidity.
4. After 48 hours, CellTilter-GloTM luminescent substrate mix (Promega) reagent was added to the assay plate and plates we incubated for 5 min at room temperature.
5. Signal was measured as median relative luminescence units on a ViewLux (PerkinElmer) multiplate reader.
[1] Heske CM, Davis MI, Baumgart JT, Wilson K, Gormally MV, Chen L, Zhang X, Ceribelli M, Duveau DY, Guha R, Ferrer M, Arnaldez FI, Ji J, Tran HL, Zhang Y, Mendoza A, Helman LJ, Thomas CJ. Matrix Screen Identifies Synergistic Combination of PARP Inhibitors and Nicotinamide Phosphoribosyltransferase (NAMPT) Inhibitors in Ewing Sarcoma. Clin Cancer Res. 2017 Dec 1;23(23):7301-7311. doi: 10.1158/1078-0432.CCR-17-1121. Epub 2017 Sep 12. PMID: 28899971; PMCID: PMC6636827.
Regarding `O=c1[nH]c2ccccc2n1CCCN1CCC(n2c(=O)[nH]c3cc(Cl)ccc32)CC1`, the Potency is 20.9 µM (active). For `Cn1c(CCCC(=O)O)nc2cc(N(CCCl)CCCl)ccc21`, the Potency was 14.8 µM (active). Turning to `Cc1sc2c(c1C)C(c1ccc(Cl)cc1)=N[C@@H](CC(=O)OC(C)(C)C)c1nnc(C)n1-2`, the Potency was 7.43 µM (active). `CN(C)[C@@H]1C(=O)C(C(N)=O)=C(O)[C@@]2(O)C(=O)C3=C(O)c4c(O)cccc4[C@@](C)(O)[C@H]3C[C@@H]12`: the Potency result is “inactive”. Take `Fc1ccc(C(OCCN2CCN(CCCc3ccccc3)CC2)c2ccc(F)cc2)cc1`: the Potency is 7.43 µM (active). `COC[C@@H](NC(C)=O)C(=O)NCc1ccccc1`: the Potency entry is “inactive”.

On to `CNC(=O)c1ccc(N2C(=S)N(c3ccc(C#N)c(C(F)(F)F)c3)C(=O)C23CCC3)cc1F`, for which the Potency was 1.05 µM (active).

As for `CC(O)(CS(=O)(=O)c1ccc(F)cc1)C(=O)Nc1ccc(C#N)c(C(F)(F)F)c1` (stereo not given), the Potency is 0.0935 µM (active). `C[C@@H]1[C@@H](CC(C[C@H]2O[C@@H]3O[C@]4(C)CC[C@@H]5[C@H](C)CC[C@@H]([C@H]2C)[C@@]35OO4)C[S+](=O)([O-])c2ccc(COC(=O)N(C)C)cc2)O[C@@H]2O[C@]3(C)CC[C@H]4[C@H](C)CC[C@@H]1[C@@]24OO3` (stereo not given in full): the Potency is 0.264 µM (active). As to `CNC(=O)N1N=C(c2ccc(N)cc2)c2cc3c(cc2CC1C)OCO3` (stereo not given), the Potency is 7.43 µM (active). Consider `C=C(C)[C@H]1Cc2c(ccc3c2O[C@@H]2COc4cc(OC)c(OC)cc4[C@@H]2C3=O)O1`, for which the Potency is 0.526 µM (active). Regarding `O=P1(NCCCl)OCCCN1CCCl` (stereo not given), the Potency is 16.6 µM (active). Take `N[C@@H](Cc1ccc(N(CCCl)CCCl)cc1)C(=O)O`: the Potency was 1.18 µM (active). Turning to `CN(C)CCN(C)CCc1ccc(Cl)c(Cl)c1`, the Potency result is “inactive”. `CC(C)CC(N(C)C)C1(c2ccc(Cl)cc2)CCC1` (stereo not given): the Potency entry is “inactive”.

As to `COC1(CS(=O)c2ccccc2)CCN(CCc2c[nH]c3ccc(F)cc23)CC1` (stereo not given), the Potency is 16.6 µM (active). For the compound `CC1=C2C[C@@H]3[C@@H](CC=C4C[C@@H](O)CC[C@@]43C)[C@@H]2CC[C@]12O[C@H]1C[C@H](C)CN[C@H]1[C@H]2C`, the Potency entry was “inactive”.

With `O=C1CC[C@@]2(O)[C@H]3Cc4ccc(O)c5c4[C@@]2(CCN3CC2CC2)[C@H]1O5`, the Potency result was “inactive”.

For `Cc1cccc(C)c1NC(=O)CN1CCCC1=O`, the Potency entry is “inactive”. Regarding `COc1ccc2c(c1OC)CN1CCc3cc4c(cc3C1C2)OCO4` (stereo not given), the Potency was 20.9 µM (active). Under `C[C@@H]1O[C@@H](O[C@H]2C[C@@H](O)[C@]3(CO)[C@H]4[C@H](O)C[C@]5(C)[C@@H](C6=CC(=O)OC6)CC[C@]5(O)[C@@H]4CC[C@]3(O)C2)[C@H](O)[C@H](O)[C@H]1O` stands 0.0187 µM (active). Turning to `Cn1cc(C2=C(c3cn(C4CCN(Cc5ccccn5)CC4)c4ccccc34)C(=O)NC2=O)c2ccccc21`, the Potency was 2.96 µM (active). For the compound `CN1CCN(C(=O)O[C@H]2c3nccnc3C(=O)N2c2ccc(Cl)cn2)CC1`, the Potency result is “inactive”. Regarding `COc1ccc(C(=O)c2c(C)n(CCN3CCOCC3)c3ccccc23)cc1`, the Potency entry is “inactive”.

On to `COC[C@H]1OC(=O)c2coc3c2[C@@]1(C)C1=C(C3=O)C2CCC(=O)[C@@]2(C)C[C@H]1OC(C)=O` (stereo not given in full), for which the Potency is 4.18 µM (active).
